The source of these data is the supplement of paper PMC9023506.

Counter-ions that a name gives are not always drawn.

This test deals with Danio rerio larvae (5 dpf). Description: optomotor response to red moving lines, difference vs DMSO (percentage points (treated minus DMSO)); higher = more of the behaviour than the DMSO vehicle control. Particulars: 10 µM; exposure time: 3 h pre-incubation + 3 h imaging. The essentials: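 Library drugs were diluted 1000× from DMSO stocks into egg water to reach 10 µM and applied to 5-dpf wild-type zebrafish larvae in 96-well ProxiPlates, 48 larvae per drug. The larvae stayed exposed for 3 h before imaging and for the 3 h of imaging at 28.5 °C. Behaviour scores, given in percentage points, are the treated mean minus the vehicle mean for movement and upper-half location.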
Regarding `CC(C)n1c(/C=C/C(O)CC(O)CC(=O)O)c(-c2ccc(F)cc2)c2ccccc21` (stereo unspecified) [Fluvastatin sodium], the “optomotor response to red moving lines” value is -2.5.
As for `CCOC(=O)[C@H](CCc1ccccc1)N[C@@H](C)C(=O)N1[C@H](C(=O)O)C[C@@H]2CCC[C@@H]21` [Ramipril], the “optomotor response to red moving lines” value was -1.65.
`CN[C@H]1CC[C@@H](c2ccc(Cl)c(Cl)c2)c2ccccc21` [Sertraline hydrochloride]: the “optomotor response to red moving lines” value was 21.6.
Then `Cc1ccc(O)c([C@H](CCN(C(C)C)C(C)C)c2ccccc2)c1` [Tolterodine L-tartrate], with -0.0985.
The figure for `CCOC(=O)N1CCC(=C2c3ccc(Cl)cc3CCc3cccnc32)CC1` [Loratidine] is -14.1; for `O=C(O[C@@H]1C[C@@H]2C[C@H]3C[C@H](C1)N2CC3=O)c1c[nH]c2ccccc12` [Dolasetron mesylate] it is -6.24.
Take `CC(c1cc2ccccc2s1)N(O)C(N)=O` (stereo unspecified) [Zileuton]: the “optomotor response to red moving lines” value was -7.52.
Then `Cc1c(-c2ccc(O)cc2)n(Cc2ccc(OCCN3CCCCCC3)cc2)c2ccc(O)cc12` [Bazedoxifene acetate], with 9.09.
Consider `CCOC(=O)C1=C(COCCN)NC(C)=C(C(=O)OC)C1c1ccccc1Cl` (stereo unspecified) [Amlodipine besylate], for which the “optomotor response to red moving lines” value is -1.08.
The figure for `COc1cc2nc(N3CCN(C(=O)C4COc5ccccc5O4)CC3)nc(N)c2cc1OC` (stereo unspecified) [Doxazosin mesylate] is -7.06; for `COCCc1ccc(OCC(O)CNC(C)C)cc1` (stereo unspecified) [Metoprolol tartrate] it is -1.5.
Consider `Nc1cccc2c1CN(C1CCC(=O)NC1=O)C2=O` (stereo unspecified) [Lenalidomide], for which the “optomotor response to red moving lines” value was 6.24.
The figure for `C[C@@H](O[C@H]1OCCN(Cc2n[nH]c(=O)[nH]2)[C@H]1c1ccc(F)cc1)c1cc(C(F)(F)F)cc(C(F)(F)F)c1` [Aprepitant] is -4.19.
As to `CCCCCCCN(CC)CCCC(O)c1ccc(NS(C)(=O)=O)cc1` (stereo unspecified) [Ibutilide hemifumarate], the “optomotor response to red moving lines” value came out at 10.1.
In the case of `NS(=O)(=O)Cc1noc2ccccc12` [Zonisamide], the “optomotor response to red moving lines” value amounted to 13.
As for `CC(C)(C(=O)O)c1ccc(C(O)CCCN2CCC(C(O)(c3ccccc3)c3ccccc3)CC2)cc1` (stereo unspecified) [Fexofenadine hydrochloride], the “optomotor response to red moving lines” value is 3.62.
As for `Cc1cc(C2CCCCC2)n(O)c(=O)c1` [Ciclopirox], the “optomotor response to red moving lines” value was -5.18.
For `CN(C)C(=N)NC(=N)N` [Metformin hydrochloride], the “optomotor response to red moving lines” value worked out at 17.8.
In the case of `CC(C)COCC(CN(Cc1ccccc1)c1ccccc1)N1CCCC1` (stereo unspecified) [Bepridil hydrochloride], the “optomotor response to red moving lines” value was 3.6.
For `CNS(=O)(=O)Cc1ccc2[nH]cc(CCN(C)C)c2c1` [Sumatriptan succinate], the “optomotor response to red moving lines” value is -6.18.
As for `COc1ccccc1OCCNCC(O)COc1cccc2[nH]c3ccccc3c12` (stereo unspecified) [Carvedilol], the “optomotor response to red moving lines” value came to 1.15.
The figure for `Cc1ccsc1C(=CCCN1CCC[C@@H](C(=O)O)C1)c1sccc1C` [Tiagabine hydrochloride] is 20.4.
Then `CC(C)(C(=O)c1cccnc1)c1cccnc1` [Metyrapone], with 4.83.
`N#C[C@@H]1C[C@@H]2C[C@@H]2N1C(=O)[C@@H](N)C12CC3CC(CC(O)(C3)C1)C2` [Saxagliptin hydrochloride]: the “optomotor response to red moving lines” value is -1.45.
For the compound `C[C@H]1C[C@@H]2[C@H]([C@@H](O)C[C@@]3(C)[C@H]2CC[C@]3(O)C(=O)CO)[C@@]2(C)C=CC(=O)C=C12` [Methylprednisolone], the “optomotor response to red moving lines” value was -1.93.
In the case of `N[C@@H]1[C@H]2CN(c3nc4c(cc3F)c(=O)c(C(=O)O)cn4-c3ccc(F)cc3F)C[C@@H]12` [Trovafloxacin mesylate], the “optomotor response to red moving lines” value came out at 4.89.
